DAX1 inh-1: inhibitors of human orphan nuclear receptor DAX1 (NR0B1); HEK293 Gal4-DAX1 luciferase reporter, luminescence; P51843; 340,000 compounds, 0.99% hits; inhibition, % at 6.75 µM;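 active = inhibition above the mean over all tested compounds plus 3 SD, cut at about 4.2% in these data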;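 note: inhibition shows as a rise in luminescence from relieved DAX1 repression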
Target sequence (P51843 207-470 limits assumed): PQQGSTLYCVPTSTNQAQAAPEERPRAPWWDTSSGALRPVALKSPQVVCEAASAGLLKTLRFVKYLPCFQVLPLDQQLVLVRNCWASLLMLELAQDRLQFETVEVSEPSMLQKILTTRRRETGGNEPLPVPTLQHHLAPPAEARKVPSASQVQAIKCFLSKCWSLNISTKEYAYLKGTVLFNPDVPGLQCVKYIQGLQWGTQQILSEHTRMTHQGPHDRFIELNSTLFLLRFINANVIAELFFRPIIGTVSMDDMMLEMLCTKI
hcDAF12 agonist: activates DAF-12 receptor from parasite H. contortus; activation, % at 6.8 µM; 370,000 compounds, 1.4% hits; HEK293 hcDAF-12 lit1-tk-luc reporter, luminescence; 0% DMSO, 100% Δ7-dafachronic acid;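 active = activation above the mean of all tested compounds plus 3 SD, cut at about 5.5% in these data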
Wee1 stabilizer: inhibitors of human Wee1 degradation | P30291 | 220,000 compounds, 1.2% hits | reporter increase, % at 5 µM | AID 1321 | HeLa Luc-Wee1K328M stability, luciferase luminescence; 100% = proteasome inhibitor MG132 effect;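 active = activation above the mean of all tested compounds plus 3 SD, set per screening run, cut at about 8.8% in these data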;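 note: cells exposed to compound for 20 h before luminescence read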
hgDAF-12 ag: hgDAF-12 agonism, primary luciferase screen; HEK293 GAL4-hgDAF12 UAS-luciferase reporter, agonist luminescence; normalized to butyrate control; activation, % at 6.8 µM; 370,000 compounds, 1.8% hits;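 active = activation above a cutoff set at the mean of all screened compounds plus 3 SD, cut at about 10% in these data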
DAX1 inh-2: DAX1 (NR0B1) inhibition, primary screen; HEK293T StAR-luciferase reporter, SF-1/DAX-1 repression relief; 370,000 compounds, 1.1% hits; AID 652010; inhibition, % at 6.8 µM;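 active = inhibition above the mean over all tested compounds plus 3 SD, cut at about 3.6% in these data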;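 note: higher inhibition means more luminescence from relief of DAX-1 repression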
ssDAF-12 act: activators of S. stercoralis DAF-12 nuclear receptor; activation, % at 6.8 µM; HEK293 ssDAF-12/GRIP1 lit1-tk-luc reporter, luminescence; % of 3 µM dafachronic acid response; 370,000 compounds, 1% hits;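 active = activation above the mean over all tested compounds plus 3 SD, cut at about 0.9% in these data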
DAX1 inh confirm: confirmation of human DAX1 (NR0B1) inhibitors. shares compounds with DAX1 inh-2. HEK293T StAR-promoter luciferase reporter, SF-1/DAX-1 repression. inhibition, % at 6.8 µM. 2,400 compounds, 87% hits;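 active = inhibition above the average of every tested compound plus 3 SD, cut at about 3.8% in these data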;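 note: active compounds raise luminescence by relieving repression of the StAR reporter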
Target sequence (P51843 whole entry, looked up): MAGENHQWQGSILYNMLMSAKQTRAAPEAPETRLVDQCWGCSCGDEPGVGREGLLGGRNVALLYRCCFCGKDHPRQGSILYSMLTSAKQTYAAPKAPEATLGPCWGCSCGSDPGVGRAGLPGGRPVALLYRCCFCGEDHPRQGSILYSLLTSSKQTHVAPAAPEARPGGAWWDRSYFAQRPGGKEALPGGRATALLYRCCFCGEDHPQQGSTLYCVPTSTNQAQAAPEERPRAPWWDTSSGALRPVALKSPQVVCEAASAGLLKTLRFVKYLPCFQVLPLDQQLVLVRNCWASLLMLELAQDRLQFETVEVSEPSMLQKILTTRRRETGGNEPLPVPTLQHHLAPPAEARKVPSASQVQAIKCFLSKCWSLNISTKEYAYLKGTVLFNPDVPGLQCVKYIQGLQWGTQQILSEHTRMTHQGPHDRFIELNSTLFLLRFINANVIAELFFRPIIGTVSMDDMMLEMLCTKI
SF1 mutant ctr: nonselective inhibitor or artifact in SF-1 mutant DAX1 counter-screen; 2,400 compounds, 78% hits; HEK293 StAR-luciferase, SF-1 AF2 mutant, luminescence; shares compounds with DAX1 inh-2; AID 652136; inhibition, % at 6.8 µM;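 active = inhibition above the mean of all tested compounds plus 3 SD, cut at about 3% in these data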
Of the large screens only hits and unclear results are named; the others gave an inactive call (follow-up assays come after a bar, where shown). Sampled rows, rich in hits. Any-hit rate of the full collection: about 4.6%.

CC(=O)Nc1nc2cc3c(cc2s1)OCCO3	hgDAF-12 ag 11, DAX1 inh-2 5.8, ssDAF-12 act 1.3 (no result: Wee1 stabilizer) | DAX1 inh confirm 12 | SF1 mutant ctr 6.0
CCc1nnc(NC(=O)c2cc(C)oc2C)s1	DAX1 inh-2 9.5 (no result: Wee1 stabilizer) | DAX1 inh confirm 7.9 | SF1 mutant ctr 5.6
COc1ccc(C(=O)NCC(c2ccco2)N2CCOCC2)cc1 (configuration not stated)	none (no result: Wee1 stabilizer)
CN(C)c1cccc(C(=O)NNC(=O)C23CC4CC(CC(C4)C2)C3)c1	none (no result: Wee1 stabilizer)
O=C(NN=Cc1ccccc1Cl)c1ccccc1	hgDAF-12 ag 12, DAX1 inh-2 5.2 (no result: Wee1 stabilizer) | DAX1 inh confirm 14 | SF1 mutant ctr 6.9
Cc1cc(C)cc(OC(C)CCN2CCC(C(O)(c3ccccc3)c3ccccc3)CC2)c1 (configuration not stated)	none (no result: DAX1 inh-1, Wee1 stabilizer)
COc1cc2c(cc1OC)C(C)N(S(=O)(=O)c1cn(C)c(C)n1)CC2 (configuration not stated)	none (no result: DAX1 inh-1)
FC(F)(F)c1ccccc1Cc1c(-c2ccc(Cl)cc2)nc2ccc(Cl)cn12	hgDAF-12 ag 12, DAX1 inh-2 4.8 (no result: DAX1 inh-1, Wee1 stabilizer) | DAX1 inh confirm 4.1 | SF1 mutant ctr 3.8
Cc1c(CCNC=O)cc(C)c2c3c(oc12)CCCC3	DAX1 inh-1 5.3, DAX1 inh-2 4.9 (no result: Wee1 stabilizer) | DAX1 inh confirm 6.5 | SF1 mutant ctr 5.8
Cc1ccc(N2CCC3CC2c2cc(-c4ccc(C(F)(F)F)cc4)ccc23)cc1 (configuration not stated)	none (no result: Wee1 stabilizer)
O=C(CCNC(=O)c1ccc(Cl)cc1)Nc1ccc(S(=O)(=O)N2CCCCC2)cc1	none (no result: Wee1 stabilizer)
CN(C)c1ccc(/C=N/NC(=O)c2ccc3c(c2)OCCO3)cc1	none (no result: Wee1 stabilizer)
O=C(O)CCCCCN1C(=O)CSC1=S	none
CCC(=O)Nc1nc2ccc(S(C)(=O)=O)cc2s1	none
CC1(C)Cc2cccc(OCC(=O)NCCc3ccccc3)c2O1	DAX1 inh-2 5.1 (no result: Wee1 stabilizer) | DAX1 inh confirm 4.5 | SF1 mutant ctr 3.1
S=C(NCCc1ccc(Cl)cc1)NC1CCCCC1	DAX1 inh-2 5.0 (no result: Wee1 stabilizer) | DAX1 inh confirm inactive | SF1 mutant ctr 3.0
O=C(O)Cn1c2ccccc2c2ccccc21	none
Nc1cc(N)nc(SCC(=O)c2ccccc2)n1	none
CCN(CC(=O)NCc1cccs1)C(=O)c1cccc(S(=O)(=O)N(CC)c2ccccc2)c1	none (no result: Wee1 stabilizer)
Cc1ccc(F)cc1NC(=O)COC(=O)c1ccc2ncsc2c1	DAX1 inh-2 4.7 (no result: Wee1 stabilizer) | DAX1 inh confirm inactive | SF1 mutant ctr inactive
Nc1cc(OCc2ccccc2)ccc1OCc1ccccc1	DAX1 inh-2 4.7 (no result: Wee1 stabilizer) | DAX1 inh confirm 3.6 | SF1 mutant ctr 4.5
O=C(CSc1ccccn1)Nc1ccc2c(c1)CCC2	DAX1 inh-2 5.0 (no result: Wee1 stabilizer) | DAX1 inh confirm 7.2 | SF1 mutant ctr 5.5
CCC(=O)Nc1cccc(-c2nc3ccccc3c(=O)o2)c1	none
O=C(O)c1ccc(N/N=C/c2ccc(-c3ccc(Cl)cc3Cl)o2)cc1	DAX1 inh-2 5.1 | DAX1 inh confirm 15 | SF1 mutant ctr 5.6
O=C1CC(c2ccc3c(c2)OCO3)Sc2nc3ccccc3n21 (configuration not stated)	none
O=C1c2cccc3cccc(c23)C(=O)N1c1ccccc1Cl	none (no result: Wee1 stabilizer)
CC(=O)c1sc(NC(=O)c2ccc(Br)o2)nc1C	DAX1 inh-2 4.6, ssDAF-12 act 2.1 (no result: Wee1 stabilizer) | DAX1 inh confirm 4.1 | SF1 mutant ctr 5.4
Cc1ccc2cc3cc(C(=O)NC4CCCCC4)oc3nc2c1	DAX1 inh-2 5.5 (no result: Wee1 stabilizer) | DAX1 inh confirm inactive | SF1 mutant ctr inactive
CCOc1ccc2nc(SCc3ccc(F)cc3)sc2c1	none
O=C(NCCCN1CCCC1=O)c1cccc(S(=O)(=O)Nc2ccccc2Cl)c1	none (no result: Wee1 stabilizer)
Cc1c(Cl)sn(-c2ccc(Cl)cc2)c1=O	none
O=C1/C(=C/c2ccccc2)Oc2cc(OC(=O)N3CCOCC3)ccc21	none
CCC(CC)C(=O)Nc1cccc(C(=O)NC(C)(C)C)c1	none
CCC1CCc2sc(C(=O)NCC3CCCO3)cc2C1 (configuration not stated)	hgDAF-12 ag 11, DAX1 inh-2 10 (no result: Wee1 stabilizer) | DAX1 inh confirm 7.3 | SF1 mutant ctr 3.5
C=CCCC(=O)N1C[C@H]2CON(C)[C@H]2C[C@H]1c1ccc(N2CCCCC2)cc1	none (no result: DAX1 inh-1, Wee1 stabilizer)
CCN1Cc2nnn(Cc3ccc(C)cc3)c2-c2ccccc2S1(=O)=O	none (no result: DAX1 inh-1, Wee1 stabilizer)
Cc1ccc2nc(-c3ccccc3)c(Cc3ccccc3C(F)(F)F)n2c1	DAX1 inh-2 4.7 (no result: DAX1 inh-1, Wee1 stabilizer) | DAX1 inh confirm 3.8 | SF1 mutant ctr 3.8
CC(CCN1CCC(C(O)(c2ccccc2)c2ccccc2)CC1)Oc1cc(F)cc(F)c1 (configuration not stated)	none (no result: DAX1 inh-1, Wee1 stabilizer)
COC(=O)CCCn1cc(CN2CC(N3CCN(Cc4cccc(C)c4)CC3)CS2(=O)=O)nn1 (configuration not stated)	none (no result: DAX1 inh-1, Wee1 stabilizer)
Cc1nc2c(ncn2-c2ccccc2)c(=O)n1NC(=O)CN1CCN(C)CC1	none
CCCCN(C)CCCNC(=O)Cn1cc2c(n1)-c1c(oc(C(=O)N3CCCC3)c1C)CC2	none (no result: Wee1 stabilizer)
CCn1cc(Cl)c(C(=O)Nc2ccc3c(c2)OCCO3)n1	hgDAF-12 ag 13, DAX1 inh-2 6.1 | DAX1 inh confirm 9.7 | SF1 mutant ctr 5.5
CCOc1ccc(CCN2C(=S)N([C@@H](CC(C)C)CN3CCC[C@@H]3CN3C(=S)NC[C@@H]3Cc3ccccc3)C[C@@H]2Cc2ccc(O)cc2)cc1	none (no result: DAX1 inh-1, Wee1 stabilizer)
Cc1ccc(NC(=O)c2ccc3c(c2)OCCO3)nc1	hgDAF-12 ag 12, DAX1 inh-2 6.1 (no result: Wee1 stabilizer) | DAX1 inh confirm inactive | SF1 mutant ctr inactive
CNc1nnc(SCC(=O)c2cc(C)n(C3CC3)c2C)s1	DAX1 inh-2 5.0 (no result: Wee1 stabilizer) | DAX1 inh confirm 6.7 | SF1 mutant ctr inactive
O=C(CN1C(=O)CCC1=O)Nc1nc2c(F)cc(F)cc2s1	none
O=C(Cn1nnc(-c2ccc3c(c2)OCO3)n1)Nc1ccccc1C(=O)O	DAX1 inh-2 4.9 (no result: Wee1 stabilizer) | DAX1 inh confirm inactive | SF1 mutant ctr 3.1
CCOC(=O)c1c(C)[nH]c(C(=O)NNC(=O)c2ccccc2F)c1C	DAX1 inh-2 5.1 (no result: Wee1 stabilizer) | DAX1 inh confirm 8.3 | SF1 mutant ctr 6.5
COc1ccc(NC(=O)COC(=O)c2cc(C)oc2C)c([N+](=O)[O-])c1	DAX1 inh-2 4.6 (no result: Wee1 stabilizer) | DAX1 inh confirm inactive | SF1 mutant ctr inactive
CC#CC(=O)N[C@H]1CC[C@@]23CCCN2C(=O)CCC[C@H]3[C@H]1C	none (no result: DAX1 inh-1, Wee1 stabilizer, DAX1 inh-2)
Cc1cccc(N2CCN(C(=O)c3cc(S(=O)(=O)N(C)C)ccc3Cl)CC2)c1C	none (no result: DAX1 inh-1, Wee1 stabilizer, DAX1 inh-2)
COc1cccc(C(NC(C)=O)c2nc(-c3ccc(F)cc3OC)cs2)c1 (configuration not stated)	DAX1 inh-2 5.8 (no result: DAX1 inh-1, Wee1 stabilizer) | DAX1 inh confirm 6.6 | SF1 mutant ctr 3.3

Compound activity as filed in PubChem BioAssay.
